{"source": "PubChem BioAssay AID2330", "about": "(Broad Institute, 2010)", "note": "Among all 37,000 compounds or so, about 2,800 (7.6%) were called active. About 1% were inconclusive and are not listed. The sample holds actives, similar compounds and a random draw of the others, so the mix is not that of the screen. Values without a mark were called inactive. No stated cut-off is given here; in the data, active means inhibition above about 80%; inconclusive means no clear call, values can overlap the other calls; inactive means below that.", "data": [{"assay": "NOMO-1 AML cell viability reduction, primary screen, STK33 inhibitor project, CellTiter-Glo luminescence (AID 2330)", "conditions": "NOMO-1 AML viability, 72 h, hits give high values, concentration not given here", "values": [{"smiles": "C[C@H]1CN([C@@H](C)CO)C(=O)c2cc(NC(=O)Nc3ccccc3)ccc2O[C@H]1CN(C)S(C)(=O)=O", "inhibition": "15.5%"}, {"smiles": "C[C@H](CO)N1C[C@H](C)[C@@H](CN(C)S(C)(=O)=O)Oc2c(NC(=O)c3ccc(-c4nccs4)cc3)cccc2C1=O", "inhibition": "3.98%"}, {"smiles": "COC(=O)C1=CO[C@@H](O[C@@H]2O[C@H](CO)[C@@H](O)[C@H](O)[C@H]2O)[C@@H]2[C@@](C)(O)[C@@H](OC(=O)/C=C/c3ccc(OC)c(OC)c3)C[C@]12O", "inhibition": "11.5%"}, {"smiles": "C[C@@H]1CN([C@H](C)CO)C(=O)c2cc(NC(=O)Nc3ccc4c(c3)OCO4)ccc2O[C@@H]1CN(C)C(=O)Nc1ccc(F)cc1", "inhibition": "33.1%"}, {"smiles": "COC(=O)c1c(NC(=O)c2cc(-c3ccccn3)nc3ccc(Br)cc23)sc(C(=O)N(C)C)c1C", "inhibition": "85.7% (active)"}, {"smiles": "CCc1cc(C(=O)OC)c(NC(=S)Nc2ccc(OC)cc2[N+](=O)[O-])s1", "inhibition": "22.2%"}, {"smiles": "Cc1ccc(S(=O)(=O)Nc2ccc3c(c2)C(=O)N([C@@H](C)CO)C[C@@H](C)[C@H](CN(C)Cc2ccc(C(F)(F)F)cc2)O3)cc1", "inhibition": "118% (active)"}, {"smiles": "COc1cc(NC(=O)COc2ccc(Br)cc2)ccc1NC(=O)c1ccccc1Cl", "inhibition": "13.7%"}, {"smiles": "Oc1ccc(CN2CCCC2)c2cccnc12", "inhibition": "141% (active)"}, {"smiles": "C[C@H]1CN([C@@H](C)CO)C(=O)Cc2cc(NC(=O)Nc3ccc(C(F)(F)F)cc3)ccc2O[C@H]1CN(C)Cc1ccc(C(=O)O)cc1", "inhibition": "12.6%"}, {"smiles": "O=C(CSc1nnc(-c2cccs2)n1-c1ccccc1Cl)Nc1cccc(C(=O)O)c1", "inhibition": "-8.58%"}, {"smiles": "C[C@@H]1CN([C@H](C)CO)C(=O)Cc2cc(NC(=O)Nc3ccc4c(c3)OCO4)ccc2O[C@H]1CN(C)Cc1ccc(C(F)(F)F)cc1", "inhibition": "77%"}, {"smiles": "COC(=O)CSc1nnc(-c2ccc(Cl)cc2)n1-c1ccc(Br)cc1", "inhibition": "95.1% (active)"}, {"smiles": "COc1ccc(S(=O)(=O)Nc2ccc3c(c2)C(=O)N([C@@H](C)CO)C[C@@H](C)[C@H](CN(C)S(=O)(=O)c2cccs2)O3)cc1", "inhibition": "-10.4%"}, {"smiles": "CCc1cc(C)cc(OCC(O)Cn2cnc3ccccc32)c1", "note": "(stereo not drawn)", "inhibition": "50.9%"}, {"smiles": "C[C@@H]1CN([C@H](C)CO)C(=O)c2cc(NS(=O)(=O)c3ccc(F)cc3)ccc2O[C@@H]1CN(C)C(=O)Nc1cccc2ccccc12", "inhibition": "15.5%"}, {"smiles": "CCn1c(SCC(=O)Nc2cc(Cl)ccc2OC)nnc1-c1ccc(Br)cc1", "inhibition": "25%"}, {"smiles": "CCOC(=O)c1nnn2c3ccccc3c(=O)n(C)c12", "inhibition": "-3.54%"}]}]}
